# From publication PMC4336329 (PLoS ONE, 2015)
# Among all 310,000 compounds or so, about 14,000 (4.5%) showed an effect of 50% or more. The effect is printed as a negative number. The list comes from a sample in which strong results are over-represented; it also holds similar structures and randomly drawn compounds. Where a SMILES comes first, the peptide text is derived from it. The star is where a group is joined. Boc = CC(C)(C)OC(=O)*
# Target: human ether-à-go-go-related gene (hERG) potassium channel (human, UniProt Q12809)
# Test: primary screen, population patch clamp on CHO cells stably expressing hERG; higher = less effect of the substance
# 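Note: peak tail current of the secondary pulse compared with the same well before compound.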
# Chain of human ether-à-go-go-related gene (hERG) potassium channel (Q12809 whole entry, looked up): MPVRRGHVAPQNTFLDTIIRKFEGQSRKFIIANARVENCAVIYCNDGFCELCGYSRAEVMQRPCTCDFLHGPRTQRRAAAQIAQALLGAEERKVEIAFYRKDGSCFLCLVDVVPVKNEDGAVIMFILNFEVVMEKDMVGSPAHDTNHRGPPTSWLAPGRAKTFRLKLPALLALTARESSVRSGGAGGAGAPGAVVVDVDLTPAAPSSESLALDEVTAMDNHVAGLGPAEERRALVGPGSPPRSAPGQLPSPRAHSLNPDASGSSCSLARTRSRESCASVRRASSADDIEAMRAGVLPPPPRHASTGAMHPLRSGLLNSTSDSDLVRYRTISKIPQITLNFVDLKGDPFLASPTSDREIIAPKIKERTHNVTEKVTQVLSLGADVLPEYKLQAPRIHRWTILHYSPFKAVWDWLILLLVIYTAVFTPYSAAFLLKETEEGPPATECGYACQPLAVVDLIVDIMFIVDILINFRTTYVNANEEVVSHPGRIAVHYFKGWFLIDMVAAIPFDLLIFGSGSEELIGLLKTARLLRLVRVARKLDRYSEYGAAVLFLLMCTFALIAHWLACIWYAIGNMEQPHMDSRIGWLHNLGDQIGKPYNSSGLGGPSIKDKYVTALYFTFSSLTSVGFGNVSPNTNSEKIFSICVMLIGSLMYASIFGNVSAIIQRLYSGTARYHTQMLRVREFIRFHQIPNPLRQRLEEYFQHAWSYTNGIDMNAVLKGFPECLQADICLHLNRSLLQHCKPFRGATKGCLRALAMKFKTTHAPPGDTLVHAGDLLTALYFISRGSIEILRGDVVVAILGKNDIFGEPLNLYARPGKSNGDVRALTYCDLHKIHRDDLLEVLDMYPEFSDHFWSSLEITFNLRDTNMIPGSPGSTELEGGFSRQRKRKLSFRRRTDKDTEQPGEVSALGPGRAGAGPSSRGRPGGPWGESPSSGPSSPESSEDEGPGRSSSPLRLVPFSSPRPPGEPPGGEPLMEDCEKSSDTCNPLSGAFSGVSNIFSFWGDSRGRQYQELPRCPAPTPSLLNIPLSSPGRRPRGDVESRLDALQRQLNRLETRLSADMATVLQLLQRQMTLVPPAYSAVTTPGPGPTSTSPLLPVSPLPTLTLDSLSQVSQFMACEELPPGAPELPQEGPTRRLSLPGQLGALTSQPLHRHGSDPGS
row,SMILES,"hERG current change (%, negative = inhibition) at 10uM [%]"
1,O=C(CN1CCC(n2nnc3cc(C(F)(F)F)ccc32)CC1)NCc1cccs1,-74.5
2,CCc1noc(C)c1C(=O)N1CCN(S(=O)(=O)c2cc(C)ccc2C)CC1,-1.66
3,c1ccc(CNc2nc3ccccc3n3cnnc23)nc1,0.696
4,O=C(CN1CCN(c2ccccc2)CC1)c1c[nH]c2ccccc12,-0.617
5,Cc1cc(Cl)c(OCCOCCN2CCCC(C)C2)c(Br)c1.O=C(O)C(=O)O (stereo not drawn),-61.8
6,OCCC1CN(Cc2cnc(N3CCCC3)s2)CCN1C1CCCC1 (stereo not drawn),-7.38
7,CCC(C)NC(=S)Nc1ccc2nc(N3CCOCC3)cc(C)c2c1 (stereo not drawn),5.86
8,COc1cccc2[nH]c3c(N4CCN(Cc5ccc6c(c5)OCO6)CC4)ncnc3c12,-17.3
9,COc1ccc(N2CC(C(=O)N3CCN(C(=O)c4ccco4)CC3)CC2=O)cc1 (stereo not drawn),-53.3
10,Cc1cccc(NC(=O)CN2CCN(CC(=O)Nc3cccc(C)c3)CC2)c1,-63.7
11,CCN1CCn2c3c(c4cc(Cl)ccc42)CCCC31.Cl (stereo not drawn),-39.1
12,CCn1c(SCC(=O)Nc2cc(C)on2)nnc1-c1ccc(S(=O)(=O)N2CCCC2)cc1,-1.7
13,CCCOc1ccc(C2=CSC3=NCCN23)cc1.Cl,-28.3
14,O=C(Nc1ccccc1N1CCCCC1)c1ccc(Cl)cc1,12.6
15,CC(=O)c1ccc(NC(=O)c2cc(C)nc3ccccc23)cc1,16.5
16,CC(C(=O)Nc1ccc(C#N)cc1)N1CCN(C(=O)C2CC2)CC1 (stereo not drawn),-61.2
17,COc1ccc(/C=C(\NC(=O)c2ccco2)C(=O)N2CCOCC2)cc1,0.365
18,Cl.O=c1c(-c2ccccc2)coc2c(CN3CCCCC3)c(O)ccc12,14.6
19,COc1nc(-c2ccc(Cl)cc2)nnc1C,2.25

row,SMILES,"hERG current change (%, negative = inhibition) at 10uM [%]"
1,O=C(Nc1ccc(C(=O)N2CCOCC2)cc1)c1cccc(Br)c1,3.11
2,COCCCNCCCCOc1cccc(Br)c1.O=C(O)C(=O)O,-19.3
3,COC(=O)C(Cc1ccccc1)NC(=O)C(CC(C)C)NC(=O)OC(C)(C)C (stereo not drawn) (Boc-Leu-Phe-OMe; configuration not given here),10.7
4,CCOc1cccc(N(C(=O)c2ccco2)C(C(=O)NC2CCCC2)c2cccnc2)c1 (stereo not drawn),0.854
5,CCN1CCN(c2nc(Nc3ccccc3)nc(N)c2[N+](=O)[O-])CC1,-63
6,CN=C(Nc1ccccc1OC)SC1CC(=O)N(c2ccc(C(=O)OC)cc2)C1=O (stereo not drawn),-12.5
7,Cc1ccc2c(c1)C(c1ccccc1)N(C(=O)c1ccc(Br)o1)CC(=O)N2 (stereo not drawn),-56.9
8,CCOCCCNC(=O)c1cc(Nc2ccc(OC)cc2OC)nc2ccccc12,-7.58
9,CCNC(=O)c1sc2cc(C)ccc2c1Cl,-3.25
10,Cc1ccc(C(=O)Nc2cccnc2)cc1Cl,4.54
11,CN(C)S(=O)(=O)c1ccc(NC(=O)C2CC(=O)N(Cc3ccccc3Cl)C2)cc1 (stereo not drawn),-0.379
12,N#CC1CCCc2c1[nH]c1ccc([N+](=O)[O-])cc21 (stereo not drawn),12.5
13,CCc1ccc(NC(=O)CSc2nnc(C3CC3)n2CC2CCCO2)cc1 (stereo not drawn),-22.4
14,CSc1nc(N2CCN(C)CC2)c2ccccc2n1,-49.1
15,COCCN(CCOC)C(=O)c1cc2sc3ccccc3c2s1,-70.6
16,Cc1ccc(-c2cc(C(=O)Nc3ccccc3C)c3ccccc3n2)o1,9.38
17,Cc1ccsc1-c1nc(CSCC(=O)N2CCN(c3ccccc3)CC2)c(C)o1,-21.1
18,C[C@@H]1C=C(C(=O)N2CCN(Cc3ccc4c(c3)OCO4)CC2)O[C@H](OCCCCO)C1,4.01
19,CCc1ccc(NS(=O)(=O)c2c(C)noc2C)cc1,-10.3

row,SMILES,"hERG current change (%, negative = inhibition) at 10uM [%]"
1,CC1(C)CC(=O)C(C=NCCN2CCN(C(=S)Nc3ccccc3)CC2)=C(O)C1,-11.3
2,O=C(CN1C(=O)NC2(CCc3ccccc32)C1=O)Nc1cc(C(F)(F)F)ccc1N1CCOCC1 (stereo not drawn),-5.15
3,O=C(Nc1ccc(Oc2ccccc2)cc1)C1CCN(c2c3c(nc4ncnn24)CCC3)CC1,-55.6
4,COC(=O)[C@@]1(Cc2ccc(OC)cc2)[C@H]2c3cc(C(=O)N4CCCC4)n(Cc4c(CO)[nH]cc(C)c4=O)c3C[C@H]2CN1C(=O)c1ccccc1,3.94
5,COc1ccc(C(=O)c2c3ccc(C(F)(F)F)cc3[n+]([O-])n2CCC[NH3+])cc1.[Cl-],-73.3
6,C#CCNC(=O)C1=C[C@H](c2cn(C(C)=O)c3ccccc23)[C@@H](CCCO)[C@H](OCC)O1,-36.9
7,O=C(OCC(=O)N1CCN(C(=O)c2ccco2)CC1)c1cc(-c2ccc(F)cc2)nc2ccccc12,-59.4
8,O=C(Nc1ncc2c(n1)CC(c1ccc(Cl)cc1)CC2=O)c1ccco1 (stereo not drawn),-71.6
9,CCN(CCCNC(=O)C1CCN(C(=O)c2cc3sccc3n2C)CC1)Cc1ccccc1,-38.4
10,O=C1N=C(N2CCOCC2)S/C1=C/c1ccc(-c2ccc(F)cc2)o1,2.43
11,Cc1cc(C)n(CC(O)Cn2c3ccc(Br)cc3c3cc(Br)ccc32)c(=O)n1 (stereo not drawn),19.5
12,COc1ccc(-c2nn(-c3ccccc3)cc2CNC(C)Cn2cncn2)c(F)c1 (stereo not drawn),-13
13,Cl.O=C(NCCN1CCN(c2ccccc2)CC1)c1ccccc1F,-11
14,Cc1ccc2cc(C=C(C#N)C#N)c(N3CCCCC3)nc2c1,15.3
15,Nn1c(SCc2cccc(F)c2)nnc1-c1ccncc1,-4.03
16,O=C(CN1CCN(Cc2ccc(F)cc2)C1=O)NCc1cccs1,-1.62
17,Cc1ccc(C(=O)N/C(=C\c2ccc(-c3ccccc3[N+](=O)[O-])o2)C(=O)NCCCN(C)C)cc1,-74.5
18,Nn1c(SCc2c(F)cccc2F)nnc1-c1ccccn1,2.69
19,O=C(CN1CCCCC1)NNc1nc(-c2ccccc2)c2cc(Cl)ccc2n1,-58
